Screening results as filed in PubChem BioAssay.
PostGolgi yeast: growth inhibition of a yeast mutant, post-Golgi transport screen. inhibition, % at 10 µM. 98,000 compounds, 0.9% hits. post-Golgi transport phenotypic cell assay;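 also: yeast cells grown in 1536-well plates; yeast grown about 18 h at 30C before absorbance read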
PostGolgi ctrl: inhibits growth of the yeast control strain. efflux-deficient yeast background strain, growth absorbance A615, 16 h. inhibition, % at 10 µM. 98,000 compounds, 5% hits
CYP2C19 activ: increases human CYP2C19 enzyme activity; P33261; recombinant CYP2C19, luciferin-H EGE luminescence; active compounds read high; 0 = fully inhibited enzyme, 1 = untreated enzyme; activation factor at 5 µM; 96,000 tested, under 10 active; AID 1025;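 active = activation factor of at least 2 at 5 µM in the primary screen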;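 also: 0 = wells with 2.5 mM tranylcypromine and 1 = vehicle-only wells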
Target sequence (P33261 whole entry, looked up): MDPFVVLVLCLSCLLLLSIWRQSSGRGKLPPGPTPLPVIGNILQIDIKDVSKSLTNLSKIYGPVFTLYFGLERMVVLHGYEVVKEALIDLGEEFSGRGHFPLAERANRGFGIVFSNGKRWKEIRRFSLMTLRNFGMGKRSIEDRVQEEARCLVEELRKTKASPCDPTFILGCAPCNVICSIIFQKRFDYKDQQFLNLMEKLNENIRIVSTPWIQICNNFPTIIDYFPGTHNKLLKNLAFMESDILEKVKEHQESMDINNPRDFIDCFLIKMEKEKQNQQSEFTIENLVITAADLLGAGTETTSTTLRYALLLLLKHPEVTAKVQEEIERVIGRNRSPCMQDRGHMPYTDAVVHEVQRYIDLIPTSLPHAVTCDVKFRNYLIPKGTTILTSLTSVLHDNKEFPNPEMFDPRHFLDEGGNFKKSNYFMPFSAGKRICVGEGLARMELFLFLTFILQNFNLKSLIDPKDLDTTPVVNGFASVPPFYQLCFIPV
CYP2C9 inhib: blocks human cytochrome P450 2C9. P11712. CYP2C9 Supersomes, luciferin-H conversion, luminescence. inhibition, % at 5 µM. 96,000 compounds, 20% hits. AID 777;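 active = blocking of liver enzyme CYP2C9 beyond about 50% at 5 µM, limit read from the data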
CYP2C9 activ: increases human cytochrome P450 2C9 activity; recombinant CYP2C9, luciferin-H conversion, luminescence; active compounds read high; factor 1 = untreated enzyme, 0 = blocked; activation factor at 5 µM; 96,000 compounds, 1.4% hits;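 active = activation factor of 2 or more for CYP2C9 at a 5 µM dose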;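 also: 0 = sulfaphenazole-blocked wells and 1 = vehicle-only wells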
CYP2C19 inh: inhibitors of human CYP2C19; P33261; CYP2C19 Supersomes, luciferin-H EGE luminescence, 30 min; inhibition, % at 5 µM; 96,000 compounds, 21% hits; AID 778;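 active = CYP2C19 inhibition above a set limit at 5 µM in the primary screen, cut at about 50% in these data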;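 also: plate controls were negative control wells for no effect and 2.5 mM tranylcypromine positive control for full effect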
The depositor's hits bear a star. Hits are enriched below; roughly 32% of the tested compounds scored in any of these assays. Rule as the data show it, unless noted: active = inhibition above about 30%; inactive = the rest.

SMILES | PostGolgi yeast | PostGolgi ctrl | CYP2C19 activ | CYP2C9 inhib | CYP2C9 activ | CYP2C19 inh
COc1ccc(-n2c(C)cc(C(=O)CSc3nn4c(=O)c(C(C)(C)C)nnc4s3)c2C)cc1 | -7.8 | -6.7 | 0.4 | 78.1* | 0.2 | 58.0*
CCOC(=O)c1ccc2[nH]c3c(c2c1)CCCC3C(=O)OCC (stereo unspecified) | -0.8 | 21.7 | 0.1 | 82.0* | 0.2 | 89.0*
CCOc1ccc(OCc2ccc(C(=O)N3CCc4ccccc4C3)o2)cc1 | -11.1 | 14.0 | 0.5 | 30.6 | 0.7 | 50.9*
COC(=O)[C@@H](NC(=O)N1CCN(c2cccc(C(F)(F)F)c2)CC1)C(C)C | 3.1 | -4.9 | 0.5 | -57.5 | 1.6 | 53.1*
CCOC(=O)c1ccccc1NC(=O)CSc1nc2ccccc2n1CC(=O)N1CCCC1 | 2.3 | 2.6 | 0.2 | 86.6* | 0.1 | 81.8*
CC(O)CNc1nc2ccccc2n1-c1ncnc2sc3c(c12)CCC3 (stereo unspecified) | -2.7 | 11.7 | 0.6 | 44.5 | 0.6 | 38.5
CC(/C=N/NC(=O)c1ccc(Br)cc1)=C\c1ccccc1 | -7.9 | -4.5 | 1 | 29.6 | 0.7 | -0.7
CCn1c(SCC(=O)NCCc2ccc(F)cc2)nnc1-c1cccs1 | 6.3 | 4.8 | 0.9 | 14.4 | 0.9 | 12.3
CC1(C)CC(=O)C2=C(C1)N(Cc1cccnc1)C(=O)C2(NC(=O)c1ccc(F)cc1)C(F)(F)F (stereo unspecified) | -2.5 | 3.6 | 0.8 | 22.6 | 0.8 | 19.6
CCOc1ccccc1-c1nn2c(Cc3ccccc3)nnc2s1 | 8.0 | 78.4* | 0.5 | -6.6 | 1.1 | 54.4*
CCOc1ccc(S(=O)(=O)n2nnc3ccccc32)cc1C | 5.2 | -2.1 | 1.1 | -23.8 | 1.2 | -7.4
Nc1c(Cl)cc2c(c1Oc1ccccc1)C(=O)c1ccccc1C2=O | 5.2 | 8.9 | 0.9 | 11.4 | 0.9 | 5.5
Clc1ccc(-n2nnnc2-c2ccccc2)cc1Cl | -8.6 | 13.4 | 0 | 31.8 | 0.7 | 95.3*
CCOC(=O)Cc1nnc(Nc2cccc(O)c2)c2ccccc12 | -3.2 | -6.5 | 0.8 | -12.4 | 1.1 | 21.9
O=C1CC(c2ccncc2)c2cc3c(cc2N1)OCCO3 (stereo unspecified) | -1.9 | -5.7 | 0.4 | 58.9* | 0.4 | 60.6*
CCOC(=O)CCNC(=O)Nc1ccc2nc(C)n(Cc3cccc(Cl)c3)c(=O)c2c1 | -14.9 | 11.3 | 0.4 | 81.3* | 0.2 | 61.5*
O=C(Nc1cnn(Cc2ccccc2)c1)c1cc2nc(-c3ccco3)cc(C(F)(F)F)n2n1 | 2.6 | 9.3 | 0.9 | 1.1 | 1 | 12.3
CCOC(=O)c1cc(-c2ccccc2)sc1NC(=O)CC(C)C | 11.1 | -1.2 | 0.7 | 8.0 | 0.9 | 26.2
COC(=O)CSC1=C(C#N)C(c2ccc(F)cc2)CC(=O)N1 (stereo unspecified) | -1.6 | 9.3 | 0.3 | 90.5* | 0.1 | 72.3*
CCOC(=O)C(Cc1ccccc1)NC(C)=O (stereo unspecified) | -3.5 | 2.3 | 0.9 | -2.7 | 1 | 7.3
COc1ccc(C2C(=O)N(C3CCCCC3)CC(=O)N2C2CCCCC2)cc1 (stereo unspecified) | 1.8 | 6.0 | 0.7 | 52.7* | 0.5 | 31.1
O=C(NCc1ccccn1)C(C(=O)c1ccc(F)cc1)n1ccccc1=O (stereo unspecified) | -2.0 | 1.2 | 1.1 | -19.8 | 1.2 | -12.5
O=C(Cn1c(=O)oc2cc(S(=O)(=O)N3CCCC3)ccc21)N1CCc2ccccc2C1 | 3.8 | -5.3 | 1 | 63.7* | 0.4 | 2.6
CC1(C)OC(=O)C(=CNC(Cc2c[nH]c3ccccc23)C(=O)O)C(=O)O1 (stereo unspecified) | -6.6 | -7.3 | 0.9 | 13.3 | 0.9 | 9.4
Cc1ccccc1Cn1c(C(=O)OC(C)C)cc2c1ccn2C | -14.7 | 15.3 | 0.5 | 28.1 | 0.7 | 53.0*
SMILES | PostGolgi yeast | PostGolgi ctrl | CYP2C19 activ | CYP2C9 inhib | CYP2C9 activ | CYP2C19 inh
Cc1[nH]c2ccccc2c(=O)c1CN(C)Cc1ccccc1 | -1.2 | 6.2 | 1 | 11.5 | 0.9 | 0.3
CCCCCCNC(=O)Nc1ccccc1 | -2.0 | 2.2 | 0 | 56.3* | 0.4 | 96.1*
CCOC(=O)c1c(C)[nH]c(=S)c(C#N)c1-c1ccc(OC)cc1 | 1.6 | -6.2 | 0.6 | 77.7* | 0.2 | 39.4
CC(C)CNC(=S)NNC(=O)c1ccc(OC(F)F)cc1 | 3.5 | 10.7 | 0.7 | 8.7 | 0.9 | 26.0
CCC(C)(C)NC(=O)CN(Cc1cccs1)C(=O)CCC(=O)Nc1nccs1 | -3.5 | 14.1 | 0.8 | 13.9 | 0.9 | 24.7
CC1CCCCN1CCNC(=O)CN1C(=O)COc2ccccc21 (stereo unspecified) | -0.2 | -2.5 | 1.1 | -7.6 | 1.1 | -7.5
CCCC1(c2ccccc2)NC(=O)N(CC(=O)Nc2sc(-c3ccccc3)cc2C(=O)OCC)C1=O (stereo unspecified) | 6.1 | 2.4 | 0.9 | 60.3* | 0.4 | 5.3
COc1ccccc1CN(CC(=O)NCC1CCCO1)C(=O)CNS(=O)(=O)c1ccc(C)cc1 (stereo unspecified) | -8.3 | 3.2 | 0.8 | 25.4 | 0.7 | 16.1
CCN1CCN(C(=O)Cn2c(=O)sc3ccccc32)CC1 | 9.5 | 9.3 | 0.9 | 9.7 | 0.9 | 11.8
Cc1cc(C)c2c(-n3cccc3)c(NC(=O)OC(C)C)sc2n1 | 14.9 | 26.1 | 0.9 | 37.2 | 0.6 | 13.2
O=C(NCc1ccco1)c1cc(-c2cccnc2)nc2ccccc12 | 2.1 | 8.8 | 0.6 | 70.4* | 0.3 | 39.2
O=C(N1CCN(c2ccccc2F)CC1)C12CC3CC(CC(C3)C1)C2 | 0.0 | 14.3 | 0.8 | 24.0 | 0.8 | 23.7
CC1=C(C#N)C(Nc2cccc(C)n2)(C(F)(F)F)C(=O)N1 (stereo unspecified) | 6.0 | 6.4 | 0.2 | -7.2 | 1.1 | 75.3*
CCn1c(SCC(=O)c2cc(C)n(CC3CCCO3)c2C)nc2ccccc21 (stereo unspecified) | 1.0 | 5.3 | 0.2 | 1.6 | 1 | 75.8*
Cc1cc(C)c(S(=O)(=O)NNC(=O)C2CCN(Cc3ccccc3)CC2)c(C)c1 | -2.2 | 5.8 | 1.1 | -30.1 | 1.3 | -10.2
Cc1ccc(S(=O)(=O)NCC(=O)N(CC(=O)NC2CCCC2)c2ccc3c(c2)OCCO3)cc1 | -1.7 | -6.9 | 0.5 | 61.2* | 0.4 | 48.2
C=CCNC(=S)NNC(=O)c1cccn(Cc2ccc(Cl)cc2Cl)c1=O | 13.6 | 7.8 | 0.7 | 68.4* | 0.3 | 26.5
CC(C)N1C(=O)/C(=C/c2nc3ccccc3c(=O)n2-c2ccccc2)c2ccccc21 | -2.9 | 31.3* | 0.8 | 29.3 | 0.7 | 21.7
CS(=O)(=O)N(CC(O)Cn1c2ccccc2c2ccccc21)c1ccccc1 (stereo unspecified) | -7.1 | 8.5 | 0 | 96.7* | 0 | 95.9*
Cc1nc2ccc(NC3=NCCCCC3)cc2s1 | 3.5 | -7.3 | 1 | -2.8 | 1 | -2.7
O=S(=O)(NC1CCCC1)c1ccc(S(=O)(=O)N2CCN(c3ccccc3)CC2)cc1 | -2.7 | -14.5 | 1.1 | 16.0 | 0.8 | -5.0
CCOC(=O)C1CCCN(c2nc3ccccc3nc2C(C#N)C(=O)OCCOC)C1 (stereo unspecified) | -6.4 | 7.8 | 0.8 | 35.2 | 0.6 | 21.8
COc1ccc(-c2nnc(SCC(=O)Nc3ncc(C)s3)n2-c2ccccc2)cc1OC | -7.9 | -0.6 | 0.4 | 51.3* | 0.5 | 61.7*
O=C(NCc1ccco1)c1cccc(F)c1 | 13.5 | 8.4 | 1.1 | -12.8 | 1.1 | -10.0
